Active and inactive are the calls of the source.
What was measured:
[1] = test system: PRMT1 (protein arginine N-methyltransferase 1); test: small molecules binding arginine methyltransferase PRMT1 – biochemical, small-molecule microarray, 635 nm fluorescence, primary screen (AID 1088); conditions: higher = more signal;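 note: binding of Prmt1 protein to compounds spotted on small-molecule microarray slides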
[2] = growth effects on S. cerevisiae YJM789 – YJM789 clinical isolate, OD600, 24 h, basal, primary screen (AID 1089); conditions: higher = more signal, called active from +8 up or from −8 down;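 note: growth of clinical yeast isolate S. cerevisiae YJM 789 seeded 1000 cells per well; test concentration not given here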
[3] = S. pombe growth modifiers, basal conditions – strain 972, OD600, 24 h, no modulator, primary screen (AID 1090);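 note: basal condition with compound alone and no growth modifier present; test concentration not given here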; conditions: S. pombe 972 growth, higher = more signal, called active from +8 up or from −8 down
[4] = budding yeast growth modifiers under rapamycin – strain BY4716, OD600, 96 h, primary screen (AID 1091); note: test concentration not given here; conditions: S. cerevisiae BY4716 + rapamycin, higher = more signal, called active from +8 up or from −8 down
[5] = target: Torsin-1A-interacting protein 2 (Homo sapiens) (UniProt Q8NFQ8); test: small molecules binding lysate-expressed LULL1 – cell lysate, human LULL1 lysate, 635/667 nm fluorescence, primary screen (AID 1092); conditions: small-molecule microarray, hLULL1 lysate binding, 635 nm fluorescence; higher = more signal;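 note: probe is lysate of COS7 cells overexpressing human LULL1; score merges per-feature 667 nm fluorescence with signal-to-noise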
Sequence of Torsin-1A-interacting protein 2 (Homo sapiens) (Q8NFQ8 whole entry, looked up): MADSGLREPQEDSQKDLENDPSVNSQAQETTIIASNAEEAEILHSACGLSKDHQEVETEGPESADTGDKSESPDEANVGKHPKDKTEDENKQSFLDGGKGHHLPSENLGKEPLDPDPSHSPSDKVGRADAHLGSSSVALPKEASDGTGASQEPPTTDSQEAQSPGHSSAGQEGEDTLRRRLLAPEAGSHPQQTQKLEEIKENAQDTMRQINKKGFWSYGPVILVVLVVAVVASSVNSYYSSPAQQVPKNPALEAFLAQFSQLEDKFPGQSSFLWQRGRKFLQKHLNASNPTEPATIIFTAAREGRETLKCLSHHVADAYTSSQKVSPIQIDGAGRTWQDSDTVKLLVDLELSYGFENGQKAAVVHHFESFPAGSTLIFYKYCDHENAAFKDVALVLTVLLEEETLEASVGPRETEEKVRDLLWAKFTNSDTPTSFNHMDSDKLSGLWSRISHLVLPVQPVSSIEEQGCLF

[6] = optical density change of DRC41 E. coli – strain DRC41, OD650, 24 h, E. coli filamentation project, primary screen (AID 1093);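 note: MC1000 strain lacking acrAB efflux and sulA so SOS filamentation is blocked; test concentration not given here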; conditions: E. coli DRC41 growth, higher = more signal, called active from +8 up or from −8 down
[7] = probe aLefty2 binding to arrayed compounds – biochemical, biotinylated probe, 635/667 nm fluorescence, primary screen (AID 1094); conditions: small-molecule microarray, higher = more signal;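 note: score merges spot fluorescence near 667 nm with spot signal-to-noise ratio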
[8] = test system: Noggin (protein binding on small-molecule microarray); test: small molecules binding Noggin protein – biochemical, 635/667 nm fluorescence, primary screen (AID 1095); conditions: 635 nm fluorescence, higher = more signal;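 note: score merges 667 nm feature fluorescence with signal to noise over triplicate slides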
[9] = target: Neurogenic locus notch homolog protein 3 (Homo sapiens) (UniProt Q9UM47); test: small molecules binding NOTCH3 protein – biochemical, 635/667 nm fluorescence, primary screen (AID 1096); conditions: small-molecule microarray, 635 nm fluorescence, higher = more signal
Sequence of Neurogenic locus notch homolog protein 3 (Homo sapiens) (Q9UM47 whole entry, looked up): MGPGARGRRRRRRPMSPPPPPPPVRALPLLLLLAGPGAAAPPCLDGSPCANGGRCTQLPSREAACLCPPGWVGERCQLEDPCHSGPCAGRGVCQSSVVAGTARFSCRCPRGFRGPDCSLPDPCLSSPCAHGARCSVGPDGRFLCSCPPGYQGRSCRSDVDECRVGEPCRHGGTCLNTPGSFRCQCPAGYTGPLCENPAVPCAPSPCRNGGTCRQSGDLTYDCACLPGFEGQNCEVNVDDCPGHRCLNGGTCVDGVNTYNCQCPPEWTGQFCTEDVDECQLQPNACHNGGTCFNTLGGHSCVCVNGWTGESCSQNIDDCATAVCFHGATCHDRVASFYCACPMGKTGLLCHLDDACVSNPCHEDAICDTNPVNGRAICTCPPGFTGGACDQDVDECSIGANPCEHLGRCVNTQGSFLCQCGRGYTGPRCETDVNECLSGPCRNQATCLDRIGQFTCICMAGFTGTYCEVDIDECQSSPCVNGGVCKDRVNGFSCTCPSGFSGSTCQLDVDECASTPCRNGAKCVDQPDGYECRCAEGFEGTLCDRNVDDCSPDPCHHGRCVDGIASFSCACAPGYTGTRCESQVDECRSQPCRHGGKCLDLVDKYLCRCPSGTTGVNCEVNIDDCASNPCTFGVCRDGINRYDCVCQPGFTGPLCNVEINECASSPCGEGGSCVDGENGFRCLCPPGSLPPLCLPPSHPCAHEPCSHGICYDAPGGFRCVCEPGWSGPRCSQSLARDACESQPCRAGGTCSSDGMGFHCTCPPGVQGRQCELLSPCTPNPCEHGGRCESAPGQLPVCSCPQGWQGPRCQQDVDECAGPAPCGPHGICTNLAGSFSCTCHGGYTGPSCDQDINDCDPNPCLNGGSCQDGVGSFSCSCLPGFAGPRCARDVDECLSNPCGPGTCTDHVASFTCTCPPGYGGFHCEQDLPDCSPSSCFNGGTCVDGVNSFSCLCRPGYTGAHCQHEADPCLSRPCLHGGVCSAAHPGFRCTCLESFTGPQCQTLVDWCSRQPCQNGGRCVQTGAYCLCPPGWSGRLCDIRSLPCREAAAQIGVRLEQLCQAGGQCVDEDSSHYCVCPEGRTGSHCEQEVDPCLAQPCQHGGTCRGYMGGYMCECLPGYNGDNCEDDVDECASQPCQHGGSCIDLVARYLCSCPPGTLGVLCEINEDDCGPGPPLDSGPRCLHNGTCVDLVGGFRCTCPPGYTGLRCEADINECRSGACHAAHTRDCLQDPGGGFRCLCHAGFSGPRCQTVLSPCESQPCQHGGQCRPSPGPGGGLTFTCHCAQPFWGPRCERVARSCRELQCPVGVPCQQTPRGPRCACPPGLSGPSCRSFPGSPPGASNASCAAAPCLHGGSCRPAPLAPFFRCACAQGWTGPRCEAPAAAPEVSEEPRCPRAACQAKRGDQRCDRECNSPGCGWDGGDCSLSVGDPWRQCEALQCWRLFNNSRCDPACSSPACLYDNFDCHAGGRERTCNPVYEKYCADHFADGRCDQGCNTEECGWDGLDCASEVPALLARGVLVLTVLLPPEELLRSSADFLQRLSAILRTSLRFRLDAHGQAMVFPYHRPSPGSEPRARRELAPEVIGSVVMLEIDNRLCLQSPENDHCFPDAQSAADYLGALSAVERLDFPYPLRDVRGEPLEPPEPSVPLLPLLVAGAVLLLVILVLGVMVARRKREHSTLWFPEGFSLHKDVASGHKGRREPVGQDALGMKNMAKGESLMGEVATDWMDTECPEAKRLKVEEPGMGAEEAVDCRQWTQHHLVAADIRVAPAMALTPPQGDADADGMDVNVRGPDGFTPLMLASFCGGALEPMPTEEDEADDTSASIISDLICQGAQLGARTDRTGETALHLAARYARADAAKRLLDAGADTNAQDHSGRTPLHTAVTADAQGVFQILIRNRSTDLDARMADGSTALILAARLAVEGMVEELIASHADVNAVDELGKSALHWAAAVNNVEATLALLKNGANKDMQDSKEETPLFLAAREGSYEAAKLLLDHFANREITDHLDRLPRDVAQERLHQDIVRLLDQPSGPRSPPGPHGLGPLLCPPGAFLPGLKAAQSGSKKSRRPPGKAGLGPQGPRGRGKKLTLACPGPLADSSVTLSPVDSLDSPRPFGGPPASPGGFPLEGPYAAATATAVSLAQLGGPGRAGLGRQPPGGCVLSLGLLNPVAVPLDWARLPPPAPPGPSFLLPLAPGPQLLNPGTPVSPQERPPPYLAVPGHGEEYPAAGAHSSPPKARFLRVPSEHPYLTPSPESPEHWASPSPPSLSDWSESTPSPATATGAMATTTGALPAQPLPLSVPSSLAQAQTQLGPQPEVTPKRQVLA

[10] = probe aEGFR binding to arrayed compounds – biochemical, biotinylated probe, 635/667 nm fluorescence, primary screen (AID 1097); conditions: small-molecule microarray, higher = more signal;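 note: probe is a biotinylated anti-EGFR antibody binding compounds printed on slides; score combines fluorescence near 667 nm and signal to noise of each spot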
[11] = test system: Plasmodium falciparum Sir2 (PF13_0152, Sir2A); test: Plasmodium falciparum Sir2A binding compounds – biochemical, small-molecule microarray, 635 nm fluorescence, primary screen (AID 1098); conditions: fluorescence 635 nm, higher = more signal;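 note: score merges spot fluorescence intensity with its signal-to-noise ratio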
[12] = probe aDKK1 binding to arrayed compounds – biochemical, biotinylated probe, 635/667 nm fluorescence, primary screen (AID 1099); conditions: small-molecule microarray, higher = more signal;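 note: score merges 667nm spot fluorescence with signal to noise across triplicate slides; reference of the scale not given here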
[13] = probe aCHRDL2 binding to arrayed compounds – biochemical, biotinylated probe, 635/667 nm fluorescence, primary screen (AID 1100); conditions: small-molecule microarray, higher = more signal
[14] = change in splice reporter luminescence, either direction, cell-based, HEK293, spliceosome inhibition project, primary screen (AID 1101); conditions: HEK293 splicing luciferase reporter, 24 h, higher = more signal, called active from +8 up or from −8 down;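 note: HEK293 cells carrying a splicing-competent luciferase reporter gene; test concentration not given here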
[15] = target: Fibroblast growth factor 10 (Homo sapiens) (UniProt O15520); test: compounds binding fibroblast growth factor 10 – biochemical, small-molecule microarray, 635 nm fluorescence, primary screen (AID 1102); conditions: FGF10 binding, fluorescence 635 nm, higher = more signal
Sequence of Fibroblast growth factor 10 (Homo sapiens) (O15520 whole entry, looked up): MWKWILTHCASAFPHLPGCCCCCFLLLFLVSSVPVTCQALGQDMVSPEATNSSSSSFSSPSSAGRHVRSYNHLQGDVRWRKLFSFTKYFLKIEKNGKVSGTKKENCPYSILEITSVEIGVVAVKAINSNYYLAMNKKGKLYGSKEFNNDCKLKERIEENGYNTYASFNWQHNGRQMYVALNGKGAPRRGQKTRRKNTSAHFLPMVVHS

[16] = test system: glycogen synthase kinase-3 (GSK3A per assay name; protocol says GSK3B); test: compounds binding glycogen synthase kinase-3 – biochemical, small-molecule microarray, 635 nm fluorescence, GSK3A, primary screen (AID 1103); conditions: fluorescence 635 nm, higher = more signal; note: the record names both GSK3A and GSK3B
[17] = target: Epidermal growth factor receptor (Homo sapiens) (UniProt P00533); test: compounds binding epidermal growth factor receptor – biochemical, small-molecule microarray, 635 nm fluorescence, primary screen (AID 1104); conditions: EGFR binding, higher = more signal;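 note: score merges 667 nm emission intensity with spot signal to noise over triplicate slides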
Sequence of Epidermal growth factor receptor (Homo sapiens) (P00533 whole entry, looked up): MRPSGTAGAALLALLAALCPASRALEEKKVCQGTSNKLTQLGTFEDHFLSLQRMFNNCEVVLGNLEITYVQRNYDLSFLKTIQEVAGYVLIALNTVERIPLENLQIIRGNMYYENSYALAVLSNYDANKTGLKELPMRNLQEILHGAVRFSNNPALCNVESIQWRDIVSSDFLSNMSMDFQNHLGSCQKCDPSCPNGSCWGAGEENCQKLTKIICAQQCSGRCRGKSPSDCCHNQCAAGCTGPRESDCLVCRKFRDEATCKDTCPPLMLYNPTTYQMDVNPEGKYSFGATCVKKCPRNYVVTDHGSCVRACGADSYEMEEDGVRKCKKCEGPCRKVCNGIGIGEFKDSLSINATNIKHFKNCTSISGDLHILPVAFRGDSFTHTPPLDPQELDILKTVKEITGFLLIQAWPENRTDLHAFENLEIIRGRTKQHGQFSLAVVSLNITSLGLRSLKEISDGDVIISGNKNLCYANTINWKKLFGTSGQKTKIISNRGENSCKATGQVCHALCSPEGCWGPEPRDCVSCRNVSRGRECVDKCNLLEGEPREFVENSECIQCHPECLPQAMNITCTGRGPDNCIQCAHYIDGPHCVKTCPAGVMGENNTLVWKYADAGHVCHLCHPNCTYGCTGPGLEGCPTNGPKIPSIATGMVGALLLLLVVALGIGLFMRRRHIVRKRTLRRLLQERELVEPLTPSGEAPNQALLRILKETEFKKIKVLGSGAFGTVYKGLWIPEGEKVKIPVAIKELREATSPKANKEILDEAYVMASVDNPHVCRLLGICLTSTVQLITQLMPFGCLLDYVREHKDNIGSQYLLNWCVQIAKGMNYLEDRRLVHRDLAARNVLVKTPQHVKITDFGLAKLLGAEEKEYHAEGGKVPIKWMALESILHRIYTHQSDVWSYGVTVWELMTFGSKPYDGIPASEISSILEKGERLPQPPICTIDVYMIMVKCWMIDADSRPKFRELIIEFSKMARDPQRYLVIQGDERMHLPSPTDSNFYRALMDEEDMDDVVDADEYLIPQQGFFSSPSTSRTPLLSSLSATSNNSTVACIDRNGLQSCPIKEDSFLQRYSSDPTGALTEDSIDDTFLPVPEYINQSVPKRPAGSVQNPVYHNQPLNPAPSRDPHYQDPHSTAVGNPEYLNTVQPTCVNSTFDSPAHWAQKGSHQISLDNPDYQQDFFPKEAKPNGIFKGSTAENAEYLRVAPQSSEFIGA

[18] = target: Follistatin-related protein 3 (Homo sapiens) (UniProt O95633); test: compounds binding follistatin-related protein 3 – biochemical, small-molecule microarray, 635 nm fluorescence, primary screen (AID 1105); conditions: FSTL3 binding, higher = more signal;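 note: score merges emission near 667 nm and signal to noise per printed spot across three slides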
Sequence of Follistatin-related protein 3 (Homo sapiens) (O95633 whole entry, looked up): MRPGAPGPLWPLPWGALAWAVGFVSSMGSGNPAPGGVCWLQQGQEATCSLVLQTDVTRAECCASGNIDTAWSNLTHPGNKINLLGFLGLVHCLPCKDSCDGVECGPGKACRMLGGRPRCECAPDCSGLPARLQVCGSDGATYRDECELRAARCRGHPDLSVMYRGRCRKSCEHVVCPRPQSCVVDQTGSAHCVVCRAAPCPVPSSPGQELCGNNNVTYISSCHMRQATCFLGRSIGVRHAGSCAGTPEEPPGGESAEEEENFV

[19] = target: Dickkopf-related protein 1 (Homo sapiens) (UniProt O94907); test: small molecules binding DKK1 protein – biochemical, small-molecule microarray, 635 nm fluorescence scan, primary screen (AID 1106); conditions: higher = more signal;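 note: score merges emission near 667 nm with signal to noise over three replicate slides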
Sequence of Dickkopf-related protein 1 (Homo sapiens) (O94907 whole entry, looked up): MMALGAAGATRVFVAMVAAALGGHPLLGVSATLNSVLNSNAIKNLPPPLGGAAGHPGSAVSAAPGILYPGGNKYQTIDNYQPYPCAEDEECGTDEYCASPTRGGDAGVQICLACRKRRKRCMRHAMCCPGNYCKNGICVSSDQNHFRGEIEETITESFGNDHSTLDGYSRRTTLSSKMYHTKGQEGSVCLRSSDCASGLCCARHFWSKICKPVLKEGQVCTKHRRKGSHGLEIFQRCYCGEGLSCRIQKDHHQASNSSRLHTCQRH

[20] = test system: Inhibin beta A chain (activin A); test: small molecules binding activin A – biochemical, small-molecule microarray, 635 nm fluorescence scan, primary screen (AID 1107); conditions: INHBA, higher = more signal;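 note: mouse activin A protein probed at 4.33 µg/mL on printed slides; score merges bound-protein fluorescence near 667 nm with spot signal-to-noise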

Structure (SMILES)	composite z-score [1]	z-score [2]	z-score [3]	z-score [4]	composite z-score [5]	z-score [6]	composite z-score [7]	composite z-score [8]	composite z-score [9]	composite z-score [10]	composite z-score [11]	composite z-score [12]	composite z-score [13]	z-score [14]	composite z-score [15]	composite z-score [16]	composite z-score [17]	composite z-score [18]	composite z-score [19]	composite z-score [20]
COC(=O)[C@@]1(Cc2ccc(F)cc2)[C@H]2c3cc(C(=O)N(C)C)n(Cc4ccc(C)c(F)c4F)c3C[C@H]2CN1C(=O)c1ccccc1	-0.495	0.28 (inactive)	1.18 (inactive)	0.934 (inactive)	3.18	0.583 (inactive)	0.439	-0.724	0.876	0.856	0.0477	0.871	1.03	-0.509 (inactive)	0.158	-0.224	0.558	-0.0326	-0.693	1.39
COCCOC(=O)N1C(=O)[C@@]2(c3cc(C#CC4(O)CCCCCC4)ccc31)[C@H](C(=O)N1CCN(c3ncccn3)CC1)[C@H]1C(=O)O[C@H](c3ccccc3)[C@H](c3ccccc3)N1[C@@H]2c1ccc(O)cc1	1.47	1.79 (inactive)	-0.885 (inactive)	2.83 (inactive)	2.54	1.31 (inactive)	-0.172	0.287	0.546	-0.158	1.27	-0.127	0.227	-0.756 (inactive)	0.45	0.235	0.152	0.321	0.0884	0.921
CO[C@H]1O[C@H](CO)[C@@H](OC(=O)Nc2cccc(F)c2)[C@H](OC(=O)Nc2ccc3c(c2)OCO3)[C@H]1OC(=O)Nc1ccc2c(c1)OCO2	1.55	1.38 (inactive)	1.29 (inactive)	1.6 (inactive)	3.25	1.76 (inactive)	-0.0025	1.07	0.649	-0.142	0.932	0.0673	0.307	-0.197 (inactive)	0.693	0.26	0.199	0.55	0.177	0.674
C=CCC(OC(C)=O)[C@@H]1[C@@H](N(Cc2ccc(-c3cccc(C(F)(F)F)c3)o2)C(=O)c2cccc3ccccc23)c2cc(OCCCO)ccc2N1C(=O)c1ccc(-c2ccccc2)cc1 (stereo not given in full)	-0.496	0.0476 (inactive)	0.0758 (inactive)	-0.0038 (inactive)	-0.94	-0.993 (inactive)	-0.0785	1.06	-0.358	-0.099	0.295	0.0007	-0.0042	-0.791 (inactive)	0.192	-0.579	0.181	0.248	0.518	1.09
COC(=O)[C@@]1(Cc2ccc(OC)cc2)[C@H]2c3cc(C(=O)N(C)C)n(CCF)c3C[C@H]2CN1C(=O)c1ccccc1	0.574	0.215 (inactive)	1.25 (inactive)	0.167 (inactive)	3.24	-0.0418 (inactive)	0.411	0.296	1.02	0.0986	1.17	1.23	0.923	-0.674 (inactive)	0.601	1.14	0.185	1.03	-0.123	0.854
CC(C)(C)OC(=O)CC[C@@]1(C(=O)N2CCCCC2)N=C(c2ccc(OCCCO)cc2)O[C@@H]1c1ccccc1CN=[N+]=[N-]	1.54	-0.492 (inactive)	-0.689 (inactive)	-0.0683 (inactive)	3.66	0.308 (inactive)	0.208	0.39	1.05	0.0026	1.24	0.754	0.881	-2.55 (inactive)	0.56	0.53	0.0678	1.06	-0.0065	0.534
COCCOC(=O)N1C(=O)[C@@]2(c3cc(C#Cc4ccc(OC)cc4)ccc31)[C@H](C(=O)N1CCc3cc(OC)c(OC)cc3C1)[C@H]1C(=O)O[C@H](c3ccccc3)[C@H](c3ccccc3)N1[C@@H]2c1ccc(OCCO)cc1	1.33	2.2 (inactive)	1.36 (inactive)	5.75 (inactive)	1.32	0.816 (inactive)	-0.104	1.22	1.15	0.0343	-0.352	0.218	-0.0585	-0.32 (inactive)	0.705	1.03	0.595	0.997	0.588	0.115
COCCOC(=O)N1C(=O)[C@@]2(c3ccccc31)[C@H](c1ccc(OCCO)cc1)N1[C@H](c3ccccc3)[C@H](c3ccccc3)OC(=O)[C@H]1[C@@H]2C(=O)NC[C@H](O)c1ccccc1	1.53	2.2 (inactive)	0.892 (inactive)	6.77 (inactive)	3.09	-0.0625 (inactive)	0.187	1.19	1.04	-0.0759	1.32	0.161	0.568	-0.353 (inactive)	1.2	0.777	0.146	1.38	0.362	0.526
COc1ccc([Si](C)(C)[C@@H]2[C@@H](CCO)O[C@]3(C(=O)N(Cc4ccccc4)c4ccc(N5C(=O)COc6ccccc65)cc43)[C@H]2C)cc1	1.39	1.56 (inactive)	0.504 (inactive)	9.67 (active)	1.74	2.61 (inactive)	-0.0511	1.09	0.624	-0.187	0.845	-0.0934	0.0637	-1.21 (inactive)	0.0677	0.0368	-0.0505	0.0717	0.163	0.254
CC(C)C(CO)N1C(=O)[C@@H]2[C@H]3C(=O)OCC=C[C@H]3OC23C=CCN(CCN2CCOCC2)C(=O)[C@@H]13 (stereo not given in full)	0.598	1.21 (inactive)	0.0729 (inactive)	0.759 (inactive)	1.13	-0.455 (inactive)	-0.25	0.521	0.583	-0.244	1.15	-0.385	-0.538	0.653 (inactive)	-0.505	-0.118	-0.409	0.351	0.286	0.934
